ELG1 genotox: induces genotoxicity in HEK293T cells with luciferase-tagged ELG1. HEK293T ELG1-luciferase reporter, luminescence, 16 h. Potency, µM (doses to about 46 µM), without a hit: at the highest dose activity change, positive = activation, usual class: activators. 330,000 tested, 1.3% active. AID 504466; note: % of control where 0% means no effect; nearly all actives have a fitted effect of over 60% in size
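ELG1-luciferase HEK293T cells, 2,000/well; compound pinned in; 16 hr, 37 °C, 5% CO2; ONE-Glo, 30 min RT; luminescence on CCD imager.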
FLuc modulator: inhibits or activates purified firefly luciferase, miR-21 counter-screen; 360,000 tested, 6.9% active; AID 588342; purified FLuc, Km substrates, luminescence inhibition; Potency, µM (top dose mostly 57.5 µM), without a hit: at the highest dose activity change, negative = inhibition, actives largely listed as inhibitors; P08659;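 note: plate controls were vehicle for no effect and reference inhibitor for full effect; nearly all actives have a fitted effect of over 55% in size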
Target sequence (P08659 whole entry, looked up): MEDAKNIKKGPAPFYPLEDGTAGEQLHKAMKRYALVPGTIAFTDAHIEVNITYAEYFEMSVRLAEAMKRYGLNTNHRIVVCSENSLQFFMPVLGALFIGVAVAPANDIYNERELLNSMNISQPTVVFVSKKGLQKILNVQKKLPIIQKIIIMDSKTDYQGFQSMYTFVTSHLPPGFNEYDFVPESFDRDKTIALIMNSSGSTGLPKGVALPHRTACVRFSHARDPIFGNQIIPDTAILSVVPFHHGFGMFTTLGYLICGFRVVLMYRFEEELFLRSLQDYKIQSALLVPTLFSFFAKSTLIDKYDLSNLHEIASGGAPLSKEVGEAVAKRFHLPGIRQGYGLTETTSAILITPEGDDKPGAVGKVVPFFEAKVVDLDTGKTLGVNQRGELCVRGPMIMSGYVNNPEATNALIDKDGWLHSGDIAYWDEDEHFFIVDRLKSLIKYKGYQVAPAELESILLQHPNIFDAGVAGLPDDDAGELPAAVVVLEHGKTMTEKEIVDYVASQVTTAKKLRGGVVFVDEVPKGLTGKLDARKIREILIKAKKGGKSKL
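Biochemical qHTS of compounds, final roughly 60 µM downward over six points, against 10 nM purified firefly luciferase using Km concentrations of substrates (10 uM D-luciferin, 10 uM ATP) in Tris acetate pH 7.5 buffer; luminescence output.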
SMN2 splice up: enhancers of SMN2 splice variant expression; HEK293 SMN2-luciferase splicing reporter, luminescence, 30-36 h; Potency, µM (top dose mostly 46.1 µM), without a hit: top-dose activity change, positive = activation, most hits filed as activators; 210,000 tested, 2.8% active; note: % of control where 0% means no effect; nearly all actives have a fitted effect of over 55% in size
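qHTS luciferase splicing reporter: luminescence rises when SMN2 exon 7 is included in transfected HEK293 cells. Compound exposure lasted 30-36 h at 37C, with 4.5 mM final sodium butyrate as control, followed by a ONE-Glo read.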
NPC1 promoter act: activates the NPC1 promoter; 320,000 tested, 2.4% active; Huh7 NPC1 promoter luciferase reporter, 24 h; Potency, µM (highest dose often 9.22 µM), for the others: at the top dose activation, actives largely listed as activators; note: % of control where 0% means no effect; nearly all actives have a fitted effect of over 60% in size
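Luminescence read-out of NPC1 promoter-driven luciferase in stably transfected Huh7 cells; compounds delivered in DMSO and left 24 h at 37C, 5% CO2, qHTS titration format.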
Rab9 prom act: Rab9 promoter activation | Huh7 Rab9 promoter-luciferase reporter, luminescence, 24 h | Potency, µM (doses to about 9.22 µM), without a hit: at the top dose activation, negative = inhibition, most hits filed as activators | 320,000 tested, 2.8% active; note: % of control where 0% means no effect; nearly all actives have a fitted effect of over 60% in size
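Luminescence from Amplite-detected luciferase (10 minutes, ambient) reports Rab9 promoter activation. Before that, stable Rab9-luciferase Huh7 cells (1500/well, reduced-serum OP-MEM I plus 10% FBS) were exposed to compound for 24 hours at 37C.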
* hit, by the source's call; ? = inconclusive; . = not tested or not shown; [ ] = dose if it differs, or a comment. In the library only some 7.4% were active in any assay of this set; here they are far more common. Calls come from the whole dose curve; as a rule, active = well fitted curve in the direction sought with a large enough effect; inconclusive = small, poorly fitted or top-dose-only effect, or another doubt; inactive = no such curve, though single readings can be large; an effect the other way counts as inactive or inconclusive. Potency is the fitted concentration of half-maximal effect.

SMILES	ELG1 genotox	FLuc modulator	SMN2 splice up	NPC1 promoter act	Rab9 prom act
Cc1[nH]c2ccccc2c1/C=N/NC(=O)CCC(=O)NCc1ccccc1	0%	-1%	.	-6%	-3%
O=S1(=O)N=C(Nc2nncs2)c2ccccc21	-1%	19µM*	-11%	-2%	-1%
Clc1nnc(NN=C2CCCC2)c2ccccc12	2%	?	-9%	-6%	1%
CN(c1ccccc1)S(=O)(=O)c1cccc(NC(=O)c2ccc(=O)[nH]n2)c1	-5%	.	.	.	.
Cn1nnc2cc(NC(=O)Nc3cccc(C(F)(F)F)c3)ccc21	2%	0%	.	10%	-4%
Cc1ccc(C(=O)Nc2cccc(N3C(=O)C4CCC(C)CC4C3=O)c2)cc1 (stereo not drawn)	5%	7.6µM*	.	1%	23%
N#C/C(C(=O)N1CCCCC1)=C1\Nc2ccccc2S1	?	11µM*	18µM*	?	2.8µM*
CCOc1ccc(S(=O)(=O)N2Cc3ccccc3CC2C(=O)Nc2ccc(NC(C)=O)cc2)cc1 (stereo not drawn)	.	-11%	-14%	.	.
CCn1cc(S(=O)(=O)c2ccc(OC)cc2)c(=O)c2cc(F)c(N3CCC(C)CC3)cc21	.	6%	.	.	.
CS(=O)(=O)N1CCC2(CCN(Cc3nccs3)CC2)CC1	.	.	-7%	.	.
CCn1cc(Br)c(C(=O)Nc2ccc(Cl)cc2Cl)n1	?	?	-26%	-4%	0%
COc1ccc(/C=N/NC(=O)c2ccc(COc3cccc4cccnc34)cc2)cc1O	-6%	13µM*	.	1%	-7%
CCOc1ccc2c(c1)nc(SCC(=O)c1ccc(Br)s1)n2C	-1%	-10%	-23%	1%	1%
Cc1ccc(NCc2nc3ccccc3n2C)cc1C	?	4.8µM*	.	3.5µM*	2.8µM*
CC(C)Oc1ccc(C(=O)Nc2nnc(SCC(=O)N3CCOCC3)s2)cc1	?	0.06µM*	1.4µM*	?	0.4µM*
CN(C)c1ccc(/C=c2\sc3n(c2=O)CCCN=3)cc1	?	0.24µM*	1.6µM*	0.4µM*	0.32µM*
O=C(COc1ccccc1)OCc1cc2ccccc2[nH]c1=O	-7%	21µM*	-6%	-1%	0%
CC(C)(C)OC(=O)C[C@H]1C/C=C\C[C@H](CC(=O)N[C@H](CO)Cc2ccccc2)C(=O)N2CCC[C@@H]2COC1=O	0%	.	.	.	.
COc1ccc(/C=C/C(=O)c2ccc[nH]2)cc1OC	21µM*	12µM*	?	?	3.2µM*
CC(C)c1ccc(NC(=S)N2CCN(C)CC2)cc1	?	?	.	20%	26%
Cc1cccc(NC(=O)/C(C#N)=C/c2ccc(Sc3ccccc3)o2)c1C	0%	-2%	-47%	-2%	-2%
NC(=O)c1c(NC(=O)c2ccccc2F)sc2c1CCCC2	?	1.9µM*	.	1.6µM*	0.89µM*
CCOC(=O)c1cnc(SCC(=O)c2ccc3c(c2)OCCO3)nc1N	4%	21µM*	14%	0%	?
CC(=O)N1Cc2cc([N+](=O)[O-])ccc2Oc2ccccc21	1%	-1%	3%	-2%	-9%
O=C(Cc1cn2ccsc2n1)Nc1nc2c(s1)CCCC2	12%	-16%	-22%	8%	6%
SMILES	ELG1 genotox	FLuc modulator	SMN2 splice up	NPC1 promoter act	Rab9 prom act
c1ccc(N2CCN(c3nc4cc5c(cc4s3)OCO5)CC2)cc1	11%	1.1µM*	?	0.79µM*	0.71µM*
CCCCS/C(N)=N/N=C/c1ccccc1O	?	13µM*	3%	?	3.2µM*
C[n+]1cccc(/C=C\c2ccc3cccc(O)c3n2)c1	.	.	-9%[9.22 µM]	.	.
CC(C)(C)NC(=O)CSc1nnc(-c2c[nH]c3ccccc23)o1	5%	?	.	5%	21%
Cc1cc(C)nc(SCCc2cccc[n+]2C)n1	.	.	-2%[9.22 µM]	.	.
CC(C)c1ccc(NC(=O)c2sccc2-n2cccc2)cc1	5%	?	.	4µM*	2.8µM*

Source: PubChem
